Measured values as given in article PMC7862700, “An all-to-all approach to the identification of sequence-specific readers for epigenetic DNA modifications on cytosine”.

Tests used:
Assay in all cases: DAPPL (digital affinity profiling via proximity ligation, sequencing); 10 mM Tris-HCl pH 7.5, 50 mM NaCl, 1 mM DTT, 4% glycerol, room temperature, 30 min; GST-TFs on glutathione beads, 16-mer random dsDNA library, 0.1% formaldehyde crosslink after washing; high values mean tight binding
FEV = biological target: T1, FEV (Homo sapiens, UniProt Q99581 1-238); settings: protein: recombinant; tags: N-terminal GST; dsDNA, one strand shown
T1 sequence: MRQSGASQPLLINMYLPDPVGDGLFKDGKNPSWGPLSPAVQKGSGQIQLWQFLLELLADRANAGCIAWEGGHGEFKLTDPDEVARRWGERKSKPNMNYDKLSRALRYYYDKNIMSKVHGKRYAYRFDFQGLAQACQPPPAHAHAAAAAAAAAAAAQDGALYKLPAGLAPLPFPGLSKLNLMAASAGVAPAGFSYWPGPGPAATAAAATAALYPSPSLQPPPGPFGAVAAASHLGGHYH
Procedure, shortened: (§1)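 Human transcription factors were made in yeast as GST fusions, captured on glutathione beads and barcoded with DNA. With a tag-only sample included, the pool was incubated with 200 nmole of a random double-stranded 16-mer DNA library in Tris/NaCl/DTT/glycerol buffer at room temperature for 30 min, then crosslinked with 0.1% formaldehyde after washing, ligated by proximity, amplified and sequenced. For binding signal, each hexamer's read frequency for a factor is divided by its frequency for the tag-only sample.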

ETV5 = ETV5 (Homo sapiens, UniProt P41161 1-510); settings: protein: recombinant; tags: N-terminal GST; dsDNA, one strand shown
ETV5, sequence (P41161 whole entry): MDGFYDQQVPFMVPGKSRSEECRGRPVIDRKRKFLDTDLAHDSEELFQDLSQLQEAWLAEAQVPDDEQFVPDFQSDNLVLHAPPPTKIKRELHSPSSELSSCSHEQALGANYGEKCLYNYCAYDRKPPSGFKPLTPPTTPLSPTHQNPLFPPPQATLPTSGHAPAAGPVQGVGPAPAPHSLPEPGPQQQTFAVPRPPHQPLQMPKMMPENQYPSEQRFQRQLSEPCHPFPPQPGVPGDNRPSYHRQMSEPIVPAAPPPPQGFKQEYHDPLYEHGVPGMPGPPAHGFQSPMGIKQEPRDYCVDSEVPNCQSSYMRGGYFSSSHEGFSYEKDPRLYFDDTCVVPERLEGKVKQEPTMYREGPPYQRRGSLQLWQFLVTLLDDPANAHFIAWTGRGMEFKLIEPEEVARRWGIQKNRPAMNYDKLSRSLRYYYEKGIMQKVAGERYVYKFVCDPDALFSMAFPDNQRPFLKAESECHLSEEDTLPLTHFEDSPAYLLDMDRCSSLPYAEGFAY
Procedure, shortened: as §1

HSF1 = HSF1 (Homo sapiens, UniProt Q00613 1-529); settings: protein: recombinant; tags: N-terminal GST; chain copies: 3; dsDNA, one strand shown
HSF1, sequence (Q00613 whole entry): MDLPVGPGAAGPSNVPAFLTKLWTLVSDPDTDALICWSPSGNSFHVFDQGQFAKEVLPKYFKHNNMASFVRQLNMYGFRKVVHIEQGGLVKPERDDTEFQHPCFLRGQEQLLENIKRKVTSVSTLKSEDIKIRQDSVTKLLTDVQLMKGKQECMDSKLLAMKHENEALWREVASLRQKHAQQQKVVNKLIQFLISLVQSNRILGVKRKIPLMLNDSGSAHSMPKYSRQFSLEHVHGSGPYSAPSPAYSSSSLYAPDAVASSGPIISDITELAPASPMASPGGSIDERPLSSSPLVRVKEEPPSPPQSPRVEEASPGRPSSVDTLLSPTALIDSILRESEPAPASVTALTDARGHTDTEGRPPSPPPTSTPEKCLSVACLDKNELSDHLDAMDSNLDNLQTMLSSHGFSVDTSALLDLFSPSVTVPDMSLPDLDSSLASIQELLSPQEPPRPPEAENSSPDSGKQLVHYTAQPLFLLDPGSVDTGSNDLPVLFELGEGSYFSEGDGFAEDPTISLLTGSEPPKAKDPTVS
Procedure, shortened: as §1

SPIC = biological target: T2, SPIC (Homo sapiens, UniProt Q8N5J4 1-248); settings: protein: recombinant; tags: N-terminal GST; dsDNA, one strand shown
T2 sequence: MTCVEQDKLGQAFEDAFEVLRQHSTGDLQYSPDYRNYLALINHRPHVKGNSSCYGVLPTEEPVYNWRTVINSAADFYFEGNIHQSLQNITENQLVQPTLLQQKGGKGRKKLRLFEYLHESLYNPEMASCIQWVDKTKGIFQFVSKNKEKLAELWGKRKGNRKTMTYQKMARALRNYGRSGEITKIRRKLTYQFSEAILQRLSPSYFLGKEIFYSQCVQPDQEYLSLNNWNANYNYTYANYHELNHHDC
Procedure, shortened: as §1

ELF4 = ELF4 (Homo sapiens, UniProt Q99607 1-663); settings: protein: recombinant; tags: N-terminal GST; dsDNA, one strand shown
ELF4, sequence (Q99607 whole entry): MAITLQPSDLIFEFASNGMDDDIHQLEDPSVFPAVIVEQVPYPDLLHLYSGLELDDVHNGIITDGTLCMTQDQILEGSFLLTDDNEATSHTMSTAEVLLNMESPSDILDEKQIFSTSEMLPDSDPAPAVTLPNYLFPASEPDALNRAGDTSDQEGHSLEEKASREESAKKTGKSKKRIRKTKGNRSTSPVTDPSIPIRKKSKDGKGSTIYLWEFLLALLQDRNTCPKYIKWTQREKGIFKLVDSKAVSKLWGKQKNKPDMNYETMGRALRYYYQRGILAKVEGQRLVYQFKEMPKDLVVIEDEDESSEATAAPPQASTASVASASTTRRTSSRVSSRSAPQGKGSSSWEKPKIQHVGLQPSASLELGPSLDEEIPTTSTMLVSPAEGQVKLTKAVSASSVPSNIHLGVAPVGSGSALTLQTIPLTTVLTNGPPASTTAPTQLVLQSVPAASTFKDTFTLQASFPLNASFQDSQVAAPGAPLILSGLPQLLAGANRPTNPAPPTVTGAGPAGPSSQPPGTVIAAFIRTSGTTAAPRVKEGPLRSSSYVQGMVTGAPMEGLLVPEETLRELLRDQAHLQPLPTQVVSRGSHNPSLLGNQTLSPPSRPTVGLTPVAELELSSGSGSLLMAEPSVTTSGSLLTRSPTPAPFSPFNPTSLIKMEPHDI
Procedure, shortened: as §1

ELK4 = biological target: T3, ELK4 (Homo sapiens, UniProt P28324-2 1-405); settings: protein: recombinant; tags: N-terminal GST; dsDNA, one strand shown
T3 sequence: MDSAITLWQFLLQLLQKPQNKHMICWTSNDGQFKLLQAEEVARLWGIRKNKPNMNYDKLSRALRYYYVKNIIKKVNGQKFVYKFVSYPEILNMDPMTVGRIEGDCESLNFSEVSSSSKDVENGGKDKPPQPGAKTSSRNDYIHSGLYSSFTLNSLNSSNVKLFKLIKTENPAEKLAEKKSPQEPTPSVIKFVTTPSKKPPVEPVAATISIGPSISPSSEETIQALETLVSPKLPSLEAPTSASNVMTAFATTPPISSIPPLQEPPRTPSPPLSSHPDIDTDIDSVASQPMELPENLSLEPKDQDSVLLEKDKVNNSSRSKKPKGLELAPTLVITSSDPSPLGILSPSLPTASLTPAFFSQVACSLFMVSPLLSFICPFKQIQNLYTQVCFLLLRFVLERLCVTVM
Procedure, shortened: as §1

ETV2 = biological target: T4, ETV2 (Homo sapiens, UniProt O00321 1-342); settings: protein: recombinant; tags: N-terminal GST; dsDNA, one strand shown
T4 sequence: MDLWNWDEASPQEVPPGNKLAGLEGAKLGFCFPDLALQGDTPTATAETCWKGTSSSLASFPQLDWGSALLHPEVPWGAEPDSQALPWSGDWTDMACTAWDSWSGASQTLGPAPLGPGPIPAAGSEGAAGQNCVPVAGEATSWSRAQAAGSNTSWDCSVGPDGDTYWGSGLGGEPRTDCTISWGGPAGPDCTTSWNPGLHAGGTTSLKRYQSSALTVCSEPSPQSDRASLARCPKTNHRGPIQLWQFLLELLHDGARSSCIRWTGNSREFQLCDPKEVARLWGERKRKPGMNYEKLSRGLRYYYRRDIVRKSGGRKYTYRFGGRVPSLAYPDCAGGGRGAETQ
Procedure, shortened: as §1

ELF3 = biological target: T5, ELF3 (Homo sapiens, UniProt P78545 1-371); settings: protein: recombinant; tags: N-terminal GST; dsDNA, one strand shown
T5 sequence: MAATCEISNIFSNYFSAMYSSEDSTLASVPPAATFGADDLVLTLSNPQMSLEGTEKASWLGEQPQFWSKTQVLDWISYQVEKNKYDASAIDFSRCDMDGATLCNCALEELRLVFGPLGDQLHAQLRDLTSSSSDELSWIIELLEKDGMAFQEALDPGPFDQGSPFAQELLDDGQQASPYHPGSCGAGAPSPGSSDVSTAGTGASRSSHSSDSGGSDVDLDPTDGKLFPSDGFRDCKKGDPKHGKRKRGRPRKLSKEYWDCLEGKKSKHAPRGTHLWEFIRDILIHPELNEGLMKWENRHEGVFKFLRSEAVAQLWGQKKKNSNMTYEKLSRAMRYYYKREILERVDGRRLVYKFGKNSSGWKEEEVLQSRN
Procedure, shortened: as §1

CRX = CRX (Homo sapiens, UniProt O43186 1-299); settings: protein: recombinant; tags: N-terminal GST; dsDNA, one strand shown
CRX, sequence (O43186 whole entry): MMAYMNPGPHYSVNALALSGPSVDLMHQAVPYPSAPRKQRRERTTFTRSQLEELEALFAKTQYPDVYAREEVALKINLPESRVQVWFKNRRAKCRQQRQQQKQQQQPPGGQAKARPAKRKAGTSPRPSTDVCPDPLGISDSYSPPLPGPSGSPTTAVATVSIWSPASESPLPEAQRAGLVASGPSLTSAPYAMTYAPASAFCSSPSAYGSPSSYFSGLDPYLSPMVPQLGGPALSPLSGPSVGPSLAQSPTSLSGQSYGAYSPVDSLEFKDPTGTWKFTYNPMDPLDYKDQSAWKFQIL
Procedure, shortened: as §1

ETV1 = ETV1 (Homo sapiens, UniProt P50549 1-477); settings: protein: recombinant; tags: N-terminal GST; dsDNA, one strand shown
ETV1, sequence (P50549 whole entry): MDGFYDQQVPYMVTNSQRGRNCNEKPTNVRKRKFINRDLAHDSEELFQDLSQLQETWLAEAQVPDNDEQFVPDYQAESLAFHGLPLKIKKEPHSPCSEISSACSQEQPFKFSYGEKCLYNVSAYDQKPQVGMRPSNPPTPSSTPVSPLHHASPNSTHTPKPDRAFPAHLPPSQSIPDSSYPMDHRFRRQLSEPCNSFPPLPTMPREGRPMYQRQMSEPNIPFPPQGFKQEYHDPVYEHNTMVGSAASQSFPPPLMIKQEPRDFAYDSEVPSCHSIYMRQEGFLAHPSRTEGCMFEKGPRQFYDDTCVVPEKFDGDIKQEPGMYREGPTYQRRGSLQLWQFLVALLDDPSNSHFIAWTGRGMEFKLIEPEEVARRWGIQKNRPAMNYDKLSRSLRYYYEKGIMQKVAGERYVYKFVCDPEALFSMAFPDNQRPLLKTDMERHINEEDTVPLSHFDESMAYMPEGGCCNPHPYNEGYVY
Procedure, shortened: as §1

ERF = biological target: T6, ERF (Homo sapiens, UniProt P50548 1-548); settings: protein: recombinant; tags: N-terminal GST; dsDNA, one strand shown
T6 sequence: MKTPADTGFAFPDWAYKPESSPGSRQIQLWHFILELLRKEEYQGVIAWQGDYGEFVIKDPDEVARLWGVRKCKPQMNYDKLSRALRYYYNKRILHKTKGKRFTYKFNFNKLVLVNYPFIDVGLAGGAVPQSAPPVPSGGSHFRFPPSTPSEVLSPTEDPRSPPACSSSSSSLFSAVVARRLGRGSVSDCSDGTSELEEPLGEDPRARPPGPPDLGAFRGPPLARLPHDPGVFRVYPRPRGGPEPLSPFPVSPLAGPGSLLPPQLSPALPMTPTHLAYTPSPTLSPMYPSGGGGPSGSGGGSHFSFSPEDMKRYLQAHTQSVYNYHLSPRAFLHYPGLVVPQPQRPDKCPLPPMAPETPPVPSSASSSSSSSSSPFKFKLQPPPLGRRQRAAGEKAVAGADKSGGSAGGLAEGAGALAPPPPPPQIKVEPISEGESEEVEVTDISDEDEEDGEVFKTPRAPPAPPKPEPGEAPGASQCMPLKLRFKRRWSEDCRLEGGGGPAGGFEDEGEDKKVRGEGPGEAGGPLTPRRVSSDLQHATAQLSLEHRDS
Procedure, shortened: as §1

ETV3L = biological target: T7, ETV3L (Homo sapiens, UniProt Q6ZN32 1-361); settings: protein: recombinant; tags: N-terminal GST; dsDNA, one strand shown
T7 sequence: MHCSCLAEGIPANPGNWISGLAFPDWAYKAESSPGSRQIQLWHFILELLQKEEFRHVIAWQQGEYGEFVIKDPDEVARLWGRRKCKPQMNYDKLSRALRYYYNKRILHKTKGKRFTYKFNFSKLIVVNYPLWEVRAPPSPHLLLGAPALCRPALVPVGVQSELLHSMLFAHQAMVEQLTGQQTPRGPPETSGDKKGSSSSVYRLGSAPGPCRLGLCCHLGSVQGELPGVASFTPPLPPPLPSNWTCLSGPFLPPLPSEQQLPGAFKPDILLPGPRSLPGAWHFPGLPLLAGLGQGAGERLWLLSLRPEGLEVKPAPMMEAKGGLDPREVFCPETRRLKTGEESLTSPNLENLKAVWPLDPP
Procedure, shortened: as §1

ETS2 = biological target: T8, ETS2 (Homo sapiens, UniProt P15036 1-469); settings: protein: recombinant; tags: N-terminal GST; dsDNA, one strand shown
T8 sequence: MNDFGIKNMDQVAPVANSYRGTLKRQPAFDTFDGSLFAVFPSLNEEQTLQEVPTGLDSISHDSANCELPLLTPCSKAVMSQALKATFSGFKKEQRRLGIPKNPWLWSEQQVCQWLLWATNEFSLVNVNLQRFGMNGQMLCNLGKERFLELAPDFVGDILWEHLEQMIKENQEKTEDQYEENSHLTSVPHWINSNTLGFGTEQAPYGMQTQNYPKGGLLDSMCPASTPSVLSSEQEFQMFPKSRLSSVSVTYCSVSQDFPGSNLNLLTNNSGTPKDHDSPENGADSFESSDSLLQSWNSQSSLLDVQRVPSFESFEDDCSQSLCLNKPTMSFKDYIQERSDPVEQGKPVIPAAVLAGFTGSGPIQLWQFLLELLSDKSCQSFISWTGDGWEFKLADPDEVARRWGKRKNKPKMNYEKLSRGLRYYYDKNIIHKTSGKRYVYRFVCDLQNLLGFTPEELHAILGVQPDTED
Procedure, shortened: as §1

SPDEF = biological target: T9, SPDEF (Homo sapiens, UniProt O95238 1-335); settings: protein: recombinant; tags: N-terminal GST; dsDNA, one strand shown
T9 sequence: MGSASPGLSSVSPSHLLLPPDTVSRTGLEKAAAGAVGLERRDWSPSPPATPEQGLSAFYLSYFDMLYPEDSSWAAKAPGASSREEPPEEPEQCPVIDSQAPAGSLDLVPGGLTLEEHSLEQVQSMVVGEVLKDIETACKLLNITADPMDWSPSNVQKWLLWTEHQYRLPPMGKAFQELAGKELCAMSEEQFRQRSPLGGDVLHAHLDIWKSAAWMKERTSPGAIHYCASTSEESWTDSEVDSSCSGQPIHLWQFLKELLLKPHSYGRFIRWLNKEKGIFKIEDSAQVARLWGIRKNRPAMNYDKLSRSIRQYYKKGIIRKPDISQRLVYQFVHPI
Procedure, shortened: as §1

ETV7 = biological target: T10, ETV7 (Homo sapiens, UniProt Q9Y603 1-341); settings: protein: recombinant; tags: N-terminal GST; dsDNA, one strand shown
T10 sequence: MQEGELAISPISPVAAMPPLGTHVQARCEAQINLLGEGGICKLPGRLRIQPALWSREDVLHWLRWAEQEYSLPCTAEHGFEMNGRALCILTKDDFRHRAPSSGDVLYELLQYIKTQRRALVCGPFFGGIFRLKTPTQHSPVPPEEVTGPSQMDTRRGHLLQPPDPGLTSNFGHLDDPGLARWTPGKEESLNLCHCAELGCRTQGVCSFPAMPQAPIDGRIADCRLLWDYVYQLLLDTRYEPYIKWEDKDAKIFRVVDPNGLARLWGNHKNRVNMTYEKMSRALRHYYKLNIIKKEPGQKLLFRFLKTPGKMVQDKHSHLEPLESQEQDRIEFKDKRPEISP
Procedure, shortened: as §1

ELF5 = biological target: T11, ELF5 (Homo sapiens, UniProt Q9UKW6-2 1-255); settings: protein: recombinant; tags: N-terminal GST; dsDNA, one strand shown
T11 sequence: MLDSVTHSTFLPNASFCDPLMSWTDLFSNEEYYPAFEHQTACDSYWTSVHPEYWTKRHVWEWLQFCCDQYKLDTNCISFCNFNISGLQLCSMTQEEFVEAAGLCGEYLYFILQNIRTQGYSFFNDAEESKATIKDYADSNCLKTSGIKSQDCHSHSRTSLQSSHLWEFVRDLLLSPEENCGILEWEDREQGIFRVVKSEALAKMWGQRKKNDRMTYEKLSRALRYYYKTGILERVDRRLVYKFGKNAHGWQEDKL
Procedure, shortened: as §1

ETV3 = biological target: T12, ETV3 (Homo sapiens, UniProt P41162-2 1-143); settings: protein: recombinant; tags: N-terminal GST; dsDNA, one strand shown
T12 sequence: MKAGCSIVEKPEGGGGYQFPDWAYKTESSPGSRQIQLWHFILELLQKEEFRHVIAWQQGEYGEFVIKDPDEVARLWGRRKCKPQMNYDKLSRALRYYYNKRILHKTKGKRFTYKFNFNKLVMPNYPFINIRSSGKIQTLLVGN
Procedure, shortened: as §1

ETV6 = ETV6 (Homo sapiens, UniProt P41212 1-452); settings: protein: recombinant; tags: N-terminal GST; dsDNA, one strand shown
ETV6, sequence (P41212 whole entry): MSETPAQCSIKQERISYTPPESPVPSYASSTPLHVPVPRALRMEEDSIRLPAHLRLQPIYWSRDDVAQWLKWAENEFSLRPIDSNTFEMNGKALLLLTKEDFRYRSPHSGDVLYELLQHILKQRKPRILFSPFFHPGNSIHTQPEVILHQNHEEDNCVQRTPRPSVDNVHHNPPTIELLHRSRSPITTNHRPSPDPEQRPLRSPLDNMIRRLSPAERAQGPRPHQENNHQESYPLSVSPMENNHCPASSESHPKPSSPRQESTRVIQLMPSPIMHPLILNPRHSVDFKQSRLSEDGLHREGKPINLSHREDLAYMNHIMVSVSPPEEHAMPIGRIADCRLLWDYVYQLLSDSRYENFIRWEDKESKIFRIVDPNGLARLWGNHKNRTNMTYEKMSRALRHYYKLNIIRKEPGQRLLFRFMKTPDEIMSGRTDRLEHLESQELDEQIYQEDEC
Procedure, shortened: as §1

In the case of ACTCAA, the binding signal (FEV) is reported as 1.23 fold enrichment (6-mer frequency, TF over GST control), the binding signal (ETV5) is reported as 1.16 fold enrichment (6-mer frequency, TF over GST control) and the binding signal (HSF1) is reported as 1.07 fold enrichment (6-mer frequency, TF over GST control). The binding signal (SPIC) was 1.17 fold enrichment (6-mer frequency, TF over GST control), the binding signal (ELF4) was 1.16 fold enrichment (6-mer frequency, TF over GST control) and the binding signal (ELK4) was 1.18 fold enrichment (6-mer frequency, TF over GST control). For the same sequence, the binding signal (ETV2) was 1.15 fold enrichment (6-mer frequency, TF over GST control), the binding signal (ELF3) was 1.12 fold enrichment (6-mer frequency, TF over GST control) and the binding signal (CRX) was 1.12 fold enrichment (6-mer frequency, TF over GST control). For the same sequence, the binding signal (ETV1) was 1.15 fold enrichment (6-mer frequency, TF over GST control), the binding signal (ERF) was 1.16 fold enrichment (6-mer frequency, TF over GST control) and the binding signal (ETV3L) was 1.21 fold enrichment (6-mer frequency, TF over GST control). For the same sequence, the binding signal (ETS2) was 1.23 fold enrichment (6-mer frequency, TF over GST control), the binding signal (SPDEF) was 1.16 fold enrichment (6-mer frequency, TF over GST control) and the binding signal (ETV7) was 1.05 fold enrichment (6-mer frequency, TF over GST control). For the same sequence, the binding signal (ELF5) was 1.15 fold enrichment (6-mer frequency, TF over GST control), the binding signal (ETV3) was 1.13 fold enrichment (6-mer frequency, TF over GST control) and the binding signal (ETV6) was 1.26 fold enrichment (6-mer frequency, TF over GST control).
